The record followed here is PubChem BioAssay AID1508600 (Functional Genomics Laboratory (NCATS/FGL), 2020).

Screen size: about 53,000 sequences; about 3,700 (7%) were called active.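 How the source made its calls: active means gene knockdowns whose robust z-score for IL-1 alpha signal is at least 2 or at most -2, so actives lie on both sides; inactive means the rest.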 The entries come from a sample that favours actives as a whole.

A short description of the test: Components of the Cytosolic LPS Sensing Pathway: Gene Identification via Genome-wide siRNA Screen.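 Further: robust z of the log signal after scaling to non-targeting control siRNA wells of the plate.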 The settings on record: RAW264.7 macrophages, IL-1a HTRF, actives lie on both sides, screened at 100 nM (by protocol), cells primed 5 h with Pam3CSK4 first. In short, it runs like this:
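Mouse macrophage line RAW264.7 is transfected with siRNA (100 nM final), grown 48h, primed with TLR ligand Pam3CSK4 5 h and given intracellular LipidA 24 h. IL-1a in supernatant is read by HTRF and viability by luminescence.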
Take GGAGAUACAGGAUAUUAUUTT against Nme5: the z-score was -0.0528 (inactive).

Consider GGCUGUUAGAGGAAGAGAUTT against Ube3b, for which the z-score was 1.64 (inactive).

For GGCUUUGAUCAGCAUGAGCTT against Pak4, the z-score is -2.07 (active).

Consider CCCUAGGGUGAUGAAGCAUTT against Ckmt2, for which the z-score is -0.984 (inactive).

Take CCCAUAUUAAUUAUGGCGUTT against Hadha: the z-score was -0.189 (inactive).

For GGAGGUGUGGCAUCUGGAUTT against Gsn, the z-score was 1.19 (inactive).

As for CCUGUACUCUAUAUUCUGUTT against Pld2, the z-score was 0.98 (inactive).

GGACAAUCCAUAAGUUAAATT against Scai: the z-score is 0.22 (inactive).

Regarding GGCUGAUGUGAUGAUUGUATT against Ndufs7, the z-score is 2.3 (active).

As to CCCUCAGAUUCAAAAAGUGTT against Krt1, the z-score is 0.233 (inactive).

On to GGAGACACUCGUCCUUUAUTT against Cyp20a1, for which the z-score is -1.27 (inactive).

With GGCUGUCAUCCAAGAACUUTT against Mtcp1, the z-score is 0.176 (inactive).

For CCUCAUAAAUUCACUCUCCTT against Bpifa2, the z-score is 0.984 (inactive).

Regarding GGGCAAAAUAUGAAAUACATT against Pate6, the z-score is 2.92 (active).

As for GGAACAAAGAUUGAGAGAATT against Sltm, the z-score is -1.62 (inactive).

Turning to “GGUCACAAUGGUUUAAGGATT against Tacr1”, the z-score was -0.943 (inactive).

As for GCUAACCAGUGAUCCUACATT against Olfr846, the z-score is 0.471 (inactive).

In the case of GGUACAUGUAUUGUUUCACTT against Cyp2c38, the z-score was 2.76 (active).

On to GCCUCUUAGUAGAGACAGUTT against Naa80, for which the z-score was -0.725 (inactive).

Consider CCGAAAGGCUGGUACAUUCTT against Kin, for which the z-score was -0.494 (inactive).

Turning to GACAAGGCUUCAUAAAAAGTT against Qrich1, the z-score was -0.312 (inactive).

Regarding GGAUACAAAGAGAGUUGUCTT against Eif3c, the z-score was 1.23 (inactive).

Regarding GGCUGUAUCCUGACAGCAATT against Olfr231, the z-score was 0.213 (inactive).

Consider CCCUGACCUUCAGAUUGUGTT against Olfr788, for which the z-score is 0.14 (inactive).

For the sequence CGUAGAAGAGUACAUGAUUTT against Pdcd10, the z-score is -0.526 (inactive).

For GGAGAAAGUGUCCUCUGUGTT against Olfr924, the z-score is -2.41 (active).

As to GGUUGUGGUCUUUGUUCUGTT against Olfr923, the z-score was -1.11 (inactive).

Regarding GGCUUGGUGGGACAGAUAUTT against Ccdc51, the z-score was -1.82 (inactive).

As for GGCUCAUUGGACAUAUAUGTT against Casp8ap2, the z-score was -1.77 (inactive).

On to GGGCUAUGCAGACCUGUACTT against Cyb561, for which the z-score was -2.45 (active).

In the case of GGUCCCAGACUGAGUGAAATT against Epo, the z-score was -0.302 (inactive).

Turning to GCUCACCUUUCUUGAGAAATT against 4930579C12Rik, the z-score was -0.179 (inactive).

As for GCAAGAGCAUGCUUACGGUTT against Ccl1, the z-score is -0.324 (inactive).

On to GGAAGAUGACAACUUAUCUTT against Abcc8, for which the z-score is -0.854 (inactive).

As for GGCAUGAAUAUGCAUUUAGTT against Arrdc3, the z-score was -3.65 (active).

On to GGAUCCCAGAUUGAAAACUTT against Rnf5, for which the z-score is -0.92 (inactive).

Take GCCGUUUUAAGAUACCGAUTT against Pde1c: the z-score was 0.642 (inactive).

Take GGAUCAAGGAGGAUUUCAATT against Tprg: the z-score is 2.38 (active).

In the case of GGUGAUGAUCCCAUGGGUUTT against Ube2g2, the z-score is -0.289 (inactive).

For the sequence GGAAAACAAGAGAAGGCGCTT against Pom121, the z-score is 0.361 (inactive).

For CCUAUUAUAGGACAAAGUATT against Efhc2, the z-score is -0.54 (inactive).

Regarding GGAUUGUUAGCAAAGAAAGTT against Aco1, the z-score was -0.0776 (inactive).

Regarding CCGUCUUUGUGCUAUGCUGTT against Sstr4, the z-score was 1.56 (inactive).

For the sequence GGAGAAAUUUCUGAGAAGATT against Slc51a, the z-score is -1.24 (inactive).

In the case of CCACAGACUCUUAAUUAGATT against Ap3b1, the z-score is -2.14 (active).

On to GGUAGACACACACAUUCAUTT against Ampd3, for which the z-score is 0.633 (inactive).

With GGAAGAUCCGCUUCAACGUTT against Mab21l4, the z-score is 1.2 (inactive).

On to GGAUGUAGAUGUUGGUUUUTT against Kcnj14, for which the z-score was 2.52 (active).

Consider GGAAUAUCACCAAACCAAATT against 2310057J18Rik, for which the z-score was -1.08 (inactive).

For GCUCGAUAUCACAGAGAUUTT against Ces5a, the z-score was -0.177 (inactive).

Turning to GCAAGUCAGCUACAACUGUTT against Rnasek, the z-score was 0.0313 (inactive).

With GGAUCAACCUAGAAGCUUGTT against Strada, the z-score is -0.192 (inactive).

Regarding GGAAGGAAACUACGAAGGUTT against Edn1, the z-score is -0.534 (inactive).

For GCCCUGUAUUUUGAAUUACTT against Bmpr1b, the z-score is 0.0161 (inactive).

On to GGUUCCUUAAUUUAUUGCCTT against Fbxl22, for which the z-score is 2.31 (active).

With GACUAUGUGGUCUACUCGUTT against Drd4, the z-score is 2.86 (active).

Turning to GGACAUCUUUUCAAACGUGTT against Acap1, the z-score is -1.09 (inactive).

Take GGAAGAAGUCAGAUGUGGATT against Radil: the z-score was -0.315 (inactive).

Regarding GGUUUUAAAGCAAUGAGCATT against Olfr995, the z-score was -1.2 (inactive).

On to GGGUUUCAGAACUGAGUUATT against Saa1, for which the z-score was -0.28 (inactive).

Regarding GGUACACUGGUAUACGUAUTT against Samd9l, the z-score was -1.45 (inactive).

As to GGAAUUCUUCAUCCAUGGATT against Olfr570, the z-score is -2.66 (active).

As to GGAAAGGCUGUUUCCUACCTT against Atox1, the z-score is 1.05 (inactive).

Regarding GGAAUGGUUUUAUUUUUGGTT against Noa1, the z-score was -0.0245 (inactive).

In the case of GGAGAAGAUUUUCUGUAUCTT against Atp13a5, the z-score is 0.545 (inactive).

On to CCUUGUAGCUCUUUAUAAATT against Strn, for which the z-score was 2.24 (active).

GGGUCACGGGAACUCAAAATT against Mlf1: the z-score was -0.608 (inactive).

In the case of GGAAACGAUAGCCAAUAUUTT against Scp2d1, the z-score was -1.08 (inactive).

Consider GGCCUUUGAGGUCUACAUATT against Icam2, for which the z-score was 0.323 (inactive).

Regarding GGAGGAAAAGGCAAUCGUUTT against Mtg2, the z-score is 0.359 (inactive).

For CCCAUUCUGUAUAUAGUGCTT against Adam6a, the z-score was -0.0363 (inactive).

As to GGACAUUAACGAGCUGAACTT against Ube2m, the z-score is 0.67 (inactive).

Take GGAAGCCCACUACAACAAUTT against Krt19: the z-score was -0.236 (inactive).

As for GGACGUAGCUAUGGAGGAUTT against 1810009A15Rik, the z-score is -1.83 (inactive).

In the case of GCAACAUUGGAUGUACUCATT against Hdac10, the z-score was -2.63 (active).

Take GGAAGUGAAGACCUUCUUCTT against St3gal4: the z-score was -0.898 (inactive).

Take GGAUCCGUGCUGAAGUUUUTT against Cep20: the z-score was -0.338 (inactive).

Take GGGAAUACGGAACCUUCUUTT against Olfr683: the z-score is 2.04 (active).

As for GGUAUCAGAGCUGUGUUCUTT against Cpped1, the z-score was -1.48 (inactive).

With GGGAAGAACUUCAAGCUUGTT against Ptk2b, the z-score was 0.668 (inactive).

As for GGAGUCCCAGGACAUGAAATT against Pou5f1, the z-score was 0.333 (inactive).

Regarding CCAUCAAGCGAUUUGUGGUTT against Rnf103, the z-score was -0.156 (inactive).

Regarding GGCUGGAUGUAGAAAAUAUTT against Aspm, the z-score is -2.1 (active).

Turning to “CCAUGAAUAGCAUCUUUGCTT against Adamtsl2”, the z-score is -0.25 (inactive).

As to GCAUACGAUGGGAAUUGUATT against Wdr5b, the z-score is -1.6 (inactive).

With CCAUUUUAACCAAUGGUGUTT against Olfr572, the z-score is -1.06 (inactive).

Consider GGUGUUCAGACUACCCUCUTT against Serpina3m, for which the z-score is -1.16 (inactive).

Consider GGAAAAUGUCCCACUUUUATT against Olfr70, for which the z-score is -0.926 (inactive).

For the sequence GGUACCUCUGUAUUCAGCCTT against Olfr121, the z-score was 0.78 (inactive).

On to UGUUGUUUUACCUGUGCCUTT against Gm10283, for which the z-score is -1.14 (inactive).

In the case of GGGAAAAGUGACUAGGCUUTT against Ngb, the z-score was -0.331 (inactive).

On to GGCAACAAUGGUUGUCUUGTT against Ctsr, for which the z-score is 0.515 (inactive).

With GCCUCCUGAAUGACCACAUTT against Klk1b27, the z-score is 2.29 (active).

As to GCCACUUGUGCUAAGCUGUTT against Ager, the z-score was -0.768 (inactive).

For the sequence GGCCUAUAGGUUGGGCUCUTT against Tonsl, the z-score is -2.57 (active).

With CGAACCUGUUGACGGAUUCTT against Wnt1, the z-score is 0.563 (inactive).

GGUCUGUACUUGUUUAGAATT against Vwa3b: the z-score was 0.42 (inactive).

As for CUCUAGUGUUACACUUAUUTT against Tefm, the z-score was 2.83 (active).

With AUUGGACUUCUACAUGGCUTT against Olfr207, the z-score was 1.43 (inactive).

As for GGAAGUGGAAGUUCUGAAGTT against Tsc22d1, the z-score was -0.886 (inactive).

Turning to UGUGCCCUAUAGAACCUGUTT against Krtap13-1, the z-score is 0.394 (inactive).

Take GGUUUUAAAGGCCAUAUUGTT against Msmo1: the z-score was -1.72 (inactive).

Turning to GGUGGCGGGAGAUGUUUUUTT against Pex6, the z-score was 0.85 (inactive).

As to GGAUGUAAAAUGCAGUUUATT against Tmsb4x, the z-score was 0.855 (inactive).

As to GCAGUAAGUCAGUGCCUCATT against Atxn1, the z-score is 1.51 (inactive).

As for GGUGCAUUUUGUCUAUGAUTT against Lamp5, the z-score is -2.04 (active).

For the sequence GGAGUUUGUAUCAAACUUATT against Zcchc8, the z-score is 0.0121 (inactive).
